# Results reported in PubChem BioAssay (NCATS).
# Records with an inconclusive call do not appear. A call without a number means that no potency is given here. Activity calls are given as the source filed them. Calls come from the whole dose curve; as a rule, active = well fitted inhibition curve with a large enough effect; inconclusive = small, poorly fitted or top-dose-only effect; inactive = flat fitted curve, though single readings scatter.
# Tested on: CP265
# Experiment: qHTS profiling for inhibitors of Plasmodium falciparum proliferation (AID 504749); note: nearly all actives have a fitted effect of over 60% in size
# Details: P. falciparum in erythrocytes, SYBR Green DNA, 72 h; series mostly up to 28.7 µM
# Method in brief: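 P. falciparum-infected erythrocytes (0.3% parasitemia, 2.5% hematocrit) incubated with compound 72 h at 37 C, 5% CO2. Parasite DNA detected by SYBR Green after lysis, overnight at room temperature; normalised to 0.29 uM artemisinin and DMSO.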
# Potency is the fitted concentration of half-maximal effect.
row,Structure (SMILES),Potency
1,CCCCCCCCCCCCCCCC(=O)OC[C@H](O)[C@H]1OC[C@@H](O)[C@@H]1O,inactive
2,CCCCC(=O)OCC(=O)[C@]1(O)Cc2c(O)c3c(c(O)c2[C@H](OC2CC(NC(=O)C(F)(F)F)C(O)C(C)O2)C1)C(=O)c1c(OC)cccc1C3=O (stereo not given in full),3160 nM (active)
3,C[C@H]1OC(OC2C(O)[C@@H](O)C(OC3C(O)[C@@H](O)C(O)O[C@@H]3CO)O[C@@H]2CO)[C@H](O)C(O)C1N[C@H]1C=C(CO)[C@@H](O)[C@H](O)C1O (stereo not given in full),inactive
4,CCN(CC)CC(=O)Nc1c(C)cc(C)cc1C,inactive
5,CC(=O)N[C@H]1[C@H](O[C@@H]2c3ccc(c(Cl)c3)Oc3cc4cc(c3O[C@@H]3O[C@H](CO)[C@@H](O)[C@H](O)C3C)Oc3ccc(cc3Cl)C[C@H]3NC(=O)[C@@H](N)c5ccc(O)c(c5)Oc5cc(O)cc(c5)[C@H](NC3=O)C(=O)N[C@H]4C(=O)N[C@H]3C(=O)N[C@@H]2C(=O)N[C@@H](C(=O)O)c2cc(O)cc(O[C@H]4O[C@H](CO)[C@@H](O)C(O)[C@@H]4O)c2-c2cc3ccc2O)O[C@H](CO)[C@@H](O)[C@@H]1O (stereo not given in full),inactive
6,NC(=O)c1ncn(C2OC(CO)C(O)C2O)c1N (stereo not given),inactive
7,C[C@H]1[C@@H](OC(=O)CCC(=O)O)OC2OC3(C)CC[C@H]4[C@H](C)CC[C@@H]1[C@@]24OO3 (stereo not given in full),2.5 nM (active)
8,CC1(Cn2ccnn2)[C@H](C(=O)O)N2C(=O)C[C@H]2S1(=O)=O (stereo not given in full),inactive
9,CN(C)CC/C=C1\c2ccccc2COc2ccc(CC(=O)O)cc21,inactive
10,CCCC(=O)O[C@]1(C(=O)COC(C)=O)CC[C@H]2C3C[C@H](F)C4=CC(=O)C=CC4(C)[C@@]3(F)[C@@H](O)CC21C (stereo not given in full),inactive
11,OCCN1CC(O)C(O)C(O)C1CO (stereo not given),inactive
12,COc1cc2c(cc1O)CCN[C@@]21CS[C@H]2c3c(OC(C)=O)c(C)c4c(c3C(COC1=O)N1C2C2c3c(cc(C)c(OC)c3O)CC([C@@H]1O)N2C)OCO4 (stereo not given in full),4.5 nM (active)
13,CC(CCC(=O)O)C1CCC2C3C(=O)C[C@@H]4CC(=O)CC[C@@]4(C)C3CC(=O)[C@]12C (stereo not given in full),inactive
14,C[n+]1c2cc(N)ccc2cc2ccc(N)cc21,1260 nM (active)
15,O=C(OC[C@@H]1O[C@@](O)(COC(=O)c2cccnc2)[C@H](OC(=O)c2cccnc2)[C@H]1OC(=O)c1cccnc1)c1cccnc1,inactive
16,O=[N+]([O-])O[C@H]1CO[C@H]2[C@@H]1OC[C@H]2O,inactive
17,COc1cccc(OC)c1C(=O)NC1C(=O)N2C1SC(C)(C)C2C(=O)O (stereo not given),inactive
18,NC[C@@H]1O[C@H](OC2[C@@H](CO)O[C@@H](OC3[C@H](O)[C@H](N)C[C@H](N)[C@H]3OC3O[C@H](CO)[C@@H](O)[C@H](O)[C@@H]3N)[C@H]2O)C(N)[C@H](O)[C@@H]1O (stereo not given in full),inactive
19,Cc1ccc(S(=O)(=O)NC(=O)NC(C)Cc2ccccc2)cc1 (stereo not given),inactive
20,OCCOC[C@H]1O[C@H](OCCO)[C@H](OCCO)[C@@H](OCCO)[C@@H]1OCCO (tested in a mixture with another compound),inactive

row,Structure (SMILES),Potency
1,C[S+](C)CC[C@H](N)C(=O)O,inactive
2,CC[C@@H]1/C=C(\C)C[C@H](C)C[C@H](OC)[C@H]2O[C@@](O)(C(=O)C(=O)N3CCCC[C@H]3C(=O)O[C@H](/C(C)=C/[C@@H]3CC[C@H](Cl)[C@H](OC)C3)[C@H](C)[C@@H](O)CC1=O)[C@H](C)C[C@@H]2OC,inactive
3,NC(=O)C1CC2(NC(=O)NC2=O)c2cc(F)ccc2O1 (stereo not given),inactive
4,CN1[C@@H]2CC[C@@H]1CC(OC(=O)[C@H](CO)c1ccccc1)C2 (stereo not given in full),inactive
5,CC[C@@]1(O)C[C@H](O[C@H]2C[C@@H](N(C)C)[C@@H](O[C@H]3C[C@@H](O)[C@@H](O[C@H]4CCC(=O)[C@@H](C)O4)[C@@H](C)O3)[C@@H](C)O2)c2c(cc3c(c2O)C(=O)c2c(O)cccc2C3=O)[C@H]1C(=O)OC,224 nM (active)
6,CCCCCCCCCCCC(=O)OCC(O)C1OCC(O)C1O (stereo not given),inactive
7,C/C1=C2/[N-]C(C(CC(N)=O)[C@@]2(C)CCC(=O)NCC(C)OP(=O)([O-])O[C@H]2[C@@H](O)[C@@H](n3cnc4cc(C)c(C)cc43)O[C@@H]2CO)[C@]2(C)N=C(/C(C)=C3N=C(/C=C4N=C1C(CCC(N)=O)C\4(C)C)[C@@H](CCC(N)=O)[C@]\3(C)CC(N)=O)[C@@H](CCC(N)=O)[C@]2(C)CC(N)=O.CC(=O)O.[Co] (stereo not given in full),inactive
8,CC1(C)OC[C@@H]2O[C@@]3(C(=O)O)OC(C)(C)O[C@@H]3[C@@H]2O1,inactive
9,Cc1ccccc1N1C(=O)c2cc(N)ccc2N/C1=C\F,inactive
10,CCC(C(=O)O)C1OC(C(C)C(O)C(C)C(=O)C(CC)C2OC3(C=CC(O)C4(CCC(C)(C5CCC(O)(CC)C(C)O5)O4)O3)C(C)CC2C)C(C)CC1C (stereo not given),224 nM (active)
11,O=C1C(I)=CC(=C(c2cc(I)c(O)c(I)c2)c2ccccc2C(=O)O)C=C1I,inactive
12,NC(=O)NC(CCC(=O)O)C(=O)O (stereo not given),inactive
13,COC1CC2CCC(C)[C@](O)(O2)C(=O)C(=O)N2CCCCC2C(=O)OC(C(C)CC2CCC(O)C(OC)C2)CC(=O)C(C)/C=C(/C)C(O)C(OC)C(=O)C(C)CC(C)C=CC=C/C=C\1C (stereo not given in full),2820 nM (active)
14,CC(=O)OCC(=O)[C@@]1(O)CCC2C3C[C@H](C)C4=CC(=O)C=CC4(C)C3C(O)CC21C (stereo not given in full),inactive
15,CN[C@H](C)CCC=C(C)C,398 nM (active)
16,CC1(C)C2CC[C@]1(C)[C@@H](O)C2,inactive
17,OCC1O[C@H](Oc2ccc(O)cc2)C(O)C(O)C1O (stereo not given in full),inactive
18,Nc1nc(F)nc2c1ncn2[C@@H]1O[C@H](CO)[C@@H](O)[C@H]1O,inactive
19,CC1OC(OC2CCC3(C)C(CCC4C3CC(O)C3(C)C(C5=CC(=O)OC5)CCC43O)C2)CC(O)C1OC1CC(O)C(OC2CC(O)C(OC3OC(CO)C(O)C(O)C3O)C(C)O2)C(C)O1 (stereo not given),inactive
20,CC1OC(OCC2OC(Oc3c(-c4ccc(OCCO)c(OCCO)c4)oc4cc(OCCO)cc(O)c4c3=O)C(O)C(O)C2O)[C@@H](O)C(O)C1O (stereo not given in full),inactive
